Measurements from PubChem BioAssay.
For some assays here: Measured potencies and affinities stand elsewhere. The source made the active and inactive calls. Unless noted, how the calls were made is not given here.

What was measured:
[1] = antimalarial activity against Dd2 strain (AID 2302;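 active means growth inhibition above 50% at the single 2 µM test dose, taken to imply half-maximal potency below 2 µM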;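 further: 0% = DMSO untreated growth and 100% = chloroquine plus artemisinin killed control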); details: P. falciparum Dd2 in RBCs, LDH growth readout, 72 h; at 2 µM; stronger effect = higher value
[2] = human hepatoma cell viability loss – ATP luminescence, cytotoxicity control for P. falciparum antimalarial project, primary screen (AID 2303;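 active means inhibition above 50%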;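 further: 0% = DMSO wells and 100% = digitonin-killed cells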); details: HepG2 viability, 24-48 h, at 10 µM, stronger effect = higher value
[3] = target: L-lactate dehydrogenase (Plasmodium falciparum (isolate CDC / Honduras)) (UniProt Q27743); assay: PfLDH activity inhibition – cell lysate, 3D7 strain, counter-screen for P. falciparum growth inhibition project (AID 2304);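 further: 0% = vehicle and 100% = reference inhibitor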; details: P. falciparum 3D7 crude extract, LDH APAD/NBT absorbance; at 2 µM; stronger effect = higher value
[4] = inhibition of 3D7 malaria parasite growth – strain 3D7 (AID 2306);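 further: 0% = DMSO wells and 100% = chloroquine plus artemisinin control wells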; details: P. falciparum 3D7 erythrocytic growth, LDH absorbance, 72 h; at 2 µM; stronger effect = higher value
[5] = target: Calcium-dependent protein kinase 1 (Plasmodium falciparum (isolate 3D7)) (UniProt P62344); assay: PfCDPK1 kinase inhibitors, biochemical, TCAMS library (AID 1159585; cut-off not given, nearly all actives have IC50 up to about 0.98 µM;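 further: inhibitors leave more ATP so luminescence rises with inhibition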); details: recombinant PfCDPK1, Kinase-Glo ATP depletion luminescence
[6] = target: Plasmodium falciparum protein kinase 6 (PK6, PF3D7_1337100) (UniProt Q8IDW1); assay: PfPK6 kinase inhibitors, biochemical, TCAMS library (AID 1159586); details: recombinant PfPK6, Kinase-Glo ATP depletion luminescence
[7] = target: Protein kinase 7 (PK7), Plasmodium falciparum 3D7 (PF3D7_0213400) (UniProt Q7YTF7); assay: inhibition of Plasmodium PK7 catalytic activity – biochemical, TCAMS antimalarial set, Kinase-Glo luminescence (AID 1159587); details: recombinant PfPK7, Kinase-Glo ATP depletion luminescence
[8] = target: Calcium-dependent protein kinase 4 (Plasmodium falciparum (isolate 3D7)) (UniProt Q8IBS5); assay: PfCDPK4 kinase inhibitors, biochemical, TCAMS library (AID 1159588; cut-off not given, nearly all actives have IC50 up to about 0.91 µM); details: recombinant PfCDPK4, Kinase-Glo ATP depletion luminescence
Chain of Calcium-dependent protein kinase 4 (Plasmodium falciparum (isolate 3D7)) (Q8IBS5 whole entry, looked up): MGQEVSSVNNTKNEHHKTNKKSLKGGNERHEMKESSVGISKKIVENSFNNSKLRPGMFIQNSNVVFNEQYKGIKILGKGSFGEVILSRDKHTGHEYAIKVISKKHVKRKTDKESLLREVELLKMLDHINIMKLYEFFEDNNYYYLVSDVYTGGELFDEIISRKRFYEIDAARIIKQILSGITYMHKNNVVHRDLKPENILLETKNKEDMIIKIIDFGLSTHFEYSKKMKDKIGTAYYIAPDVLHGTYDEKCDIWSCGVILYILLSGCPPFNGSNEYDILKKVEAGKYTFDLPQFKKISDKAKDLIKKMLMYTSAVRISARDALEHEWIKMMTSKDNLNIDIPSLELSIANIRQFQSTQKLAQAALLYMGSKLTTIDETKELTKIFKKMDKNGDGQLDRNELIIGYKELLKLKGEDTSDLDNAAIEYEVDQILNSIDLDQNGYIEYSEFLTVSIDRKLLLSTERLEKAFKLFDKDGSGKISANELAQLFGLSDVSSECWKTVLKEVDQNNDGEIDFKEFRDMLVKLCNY

Chain of Calcium-dependent protein kinase 1 (Plasmodium falciparum (isolate 3D7)) (P62344 whole entry, looked up): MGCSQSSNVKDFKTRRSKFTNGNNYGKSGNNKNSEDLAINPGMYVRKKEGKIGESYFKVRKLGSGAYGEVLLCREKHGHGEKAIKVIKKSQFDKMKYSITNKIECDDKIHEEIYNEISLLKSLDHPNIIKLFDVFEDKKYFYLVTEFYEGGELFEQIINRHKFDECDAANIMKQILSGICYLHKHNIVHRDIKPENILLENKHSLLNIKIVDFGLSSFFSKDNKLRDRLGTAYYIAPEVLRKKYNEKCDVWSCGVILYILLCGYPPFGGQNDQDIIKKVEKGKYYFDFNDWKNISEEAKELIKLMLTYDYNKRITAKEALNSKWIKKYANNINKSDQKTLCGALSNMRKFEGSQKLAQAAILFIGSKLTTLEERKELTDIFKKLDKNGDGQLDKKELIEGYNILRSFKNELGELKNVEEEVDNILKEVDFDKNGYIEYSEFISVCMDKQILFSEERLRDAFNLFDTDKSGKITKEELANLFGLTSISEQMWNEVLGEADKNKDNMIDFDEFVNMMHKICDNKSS
Chain of L-lactate dehydrogenase (Plasmodium falciparum (isolate CDC / Honduras)) (Q27743 whole entry, looked up): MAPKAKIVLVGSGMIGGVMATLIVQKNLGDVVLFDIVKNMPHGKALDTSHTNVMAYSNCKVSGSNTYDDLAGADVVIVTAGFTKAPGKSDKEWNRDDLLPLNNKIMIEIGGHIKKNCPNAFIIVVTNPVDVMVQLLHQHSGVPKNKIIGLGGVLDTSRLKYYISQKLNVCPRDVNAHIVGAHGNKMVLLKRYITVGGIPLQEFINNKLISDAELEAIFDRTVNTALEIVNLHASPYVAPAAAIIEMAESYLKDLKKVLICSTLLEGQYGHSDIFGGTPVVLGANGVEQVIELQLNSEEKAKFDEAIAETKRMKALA
Chain of Protein kinase 7 (PK7), Plasmodium falciparum 3D7 (PF3D7_0213400) (Q7YTF7 1-343): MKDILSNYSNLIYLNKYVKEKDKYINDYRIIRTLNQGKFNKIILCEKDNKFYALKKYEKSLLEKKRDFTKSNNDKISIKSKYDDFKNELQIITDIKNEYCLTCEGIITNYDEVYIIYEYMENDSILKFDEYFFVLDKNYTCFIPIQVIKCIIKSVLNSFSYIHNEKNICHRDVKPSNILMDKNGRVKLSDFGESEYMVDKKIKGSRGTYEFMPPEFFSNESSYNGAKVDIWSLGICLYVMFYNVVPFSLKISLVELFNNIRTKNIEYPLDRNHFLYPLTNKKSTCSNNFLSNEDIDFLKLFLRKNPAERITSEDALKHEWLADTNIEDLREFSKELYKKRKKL
Chain of Plasmodium falciparum protein kinase 6 (PK6, PF3D7_1337100) (Q8IDW1 1-305): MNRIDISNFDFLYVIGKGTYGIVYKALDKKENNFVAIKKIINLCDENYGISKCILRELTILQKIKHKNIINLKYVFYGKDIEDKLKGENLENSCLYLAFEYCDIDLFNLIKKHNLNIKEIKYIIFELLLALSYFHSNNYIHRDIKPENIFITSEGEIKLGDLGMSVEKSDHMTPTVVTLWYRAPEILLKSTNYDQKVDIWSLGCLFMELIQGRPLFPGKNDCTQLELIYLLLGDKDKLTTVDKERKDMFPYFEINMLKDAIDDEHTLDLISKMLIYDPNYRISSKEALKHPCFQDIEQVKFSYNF

CCc1ccc(N2C(=O)C3C(Cc4ccc(OC(C)(C)C)cc4)NC4(C(=O)N(Cc5ccccc5)c5ccc(F)cc54)C3C2=O)cc1 (stereo not given)
active: growth inhibition [4] 96%
inactive: growth inhibition [1] 49% | inhibition [2] 9% | inhibition [3] -10% | outcome [5] | outcome [6] | outcome [7] | outcome [8]

COc1ccc(C2CC(=O)C3=C(C2)NC(C)=C(C(=O)OC2CCCC2)C3c2cccc(O)c2)cc1 (stereo not given)
active: growth inhibition [1] 83% | growth inhibition [4] 88%
inactive: inhibition [2] -6% | inhibition [3] -2% | outcome [5] | outcome [6] | outcome [7] | outcome [8]

CC(C)(C)c1cc(NC(=O)c2ccc(Cl)c([N+](=O)[O-])c2)cc(C(C)(C)C)c1
active: growth inhibition [4] 93%
inactive: growth inhibition [1] 7% | inhibition [2] -4% | inhibition [3] 4% | outcome [5] | outcome [6] | outcome [7] | outcome [8]

CC1CC(NCCCNc2cc(=O)c3ccccc3[nH]2)c2c(Cl)c(Cl)cc(Cl)c21 (stereo not given)
inactive: inhibition [2] 6% | inhibition [3] 2% | outcome [5] | outcome [6] | outcome [7] | outcome [8]
active: growth inhibition [1] 52% | growth inhibition [4] 87%

COc1ccccc1C1CCN(C2CCC(NC(=O)/C=C/c3cccc(Cl)c3F)CC2)CC1 (stereo not given)
active: inhibition [2] 50% | growth inhibition [4] 96%
inactive: growth inhibition [1] 19% | inhibition [3] -4% | outcome [5] | outcome [6] | outcome [7] | outcome [8]

CC1CCN(Cc2ccc(NC(=O)c3cc4ccc5cccnc5c4[nH]3)cc2)CC1
inactive: inhibition [2] 10% | inhibition [3] -1% | outcome [5] | outcome [6] | outcome [7] | outcome [8]
active: growth inhibition [1] 93% | growth inhibition [4] 101%

O=[N+]([O-])c1cccc(CNCC2CCN(Cc3ccc(Cl)c(Cl)c3)CC2)c1
active: growth inhibition [4] 101%
inactive: growth inhibition [1] 41% | inhibition [2] 9% | inhibition [3] 4% | outcome [5] | outcome [6] | outcome [7] | outcome [8]

Fc1ccc([C@H]2N=C(SCCSC3=N[C@H](c4ccc(F)cc4)[C@H](c4ccc(F)cc4)N3)N[C@H]2c2ccc(F)cc2)cc1
inactive: inhibition [2] 18% | inhibition [3] -5% | outcome [5] | outcome [6] | outcome [7] | outcome [8]
active: growth inhibition [1] 69% | growth inhibition [4] 99%

O=S(=O)(c1cccc(Cl)c1F)N(CCC(O)(C(F)(F)F)C(F)(F)F)Cc1cccc(O)c1
active: growth inhibition [1] 86% | growth inhibition [4] 100%
inactive: inhibition [2] -5% | inhibition [3] 0% | outcome [5] | outcome [6] | outcome [7] | outcome [8]

CCOc1c(CNCCCNc2nc3ccccc3[nH]2)cc(I)cc1OC
inactive: growth inhibition [1] 4% | inhibition [2] 42% | inhibition [3] 1% | outcome [5] | outcome [6] | outcome [7] | outcome [8]
active: growth inhibition [4] 100%

CCC[C@@H]([C@@H](CC1CCCCC1)C(=O)N[C@H](C(=O)Nc1nccs1)[C@@H](C)OCc1ccccc1)N(O)C=O
inactive: inhibition [3] -3% | outcome [5] | outcome [6] | outcome [7] | outcome [8]
active: growth inhibition [1] 99% | inhibition [2] 51% | growth inhibition [4] 100%

Cc1nnsc1C(=O)Nc1ccc(-c2ccc(-c3nc4c(C)cccc4[nH]3)s2)cc1
inactive: inhibition [3] 2% | outcome [5] | outcome [6] | outcome [7] | outcome [8]
active: growth inhibition [1] 61% | inhibition [2] 63% | growth inhibition [4] 100%

CCOc1ccc2nc(C)cc(NN=Cc3ccccc3)c2c1
inactive: growth inhibition [1] 8% | inhibition [2] 5% | inhibition [3] -3% | outcome [5] | outcome [6] | outcome [7] | outcome [8]
active: growth inhibition [4] 96%

CNC(=O)c1cc(S(=O)(=O)N2CCN(c3ccccn3)CC2)cs1
active: growth inhibition [1] 100% | growth inhibition [4] 99%
inactive: inhibition [2] -2% | inhibition [3] -3% | outcome [5] | outcome [6] | outcome [7] | outcome [8]

Clc1ccc(-c2cc(-c3csc(NCCN4CCOCC4)n3)on2)c(Cl)c1
inactive: inhibition [2] 39% | inhibition [3] -3% | outcome [5] | outcome [6] | outcome [7] | outcome [8]
active: growth inhibition [1] 86% | growth inhibition [4] 97%

COc1ccc(OC)c(NC(=O)c2c(-c3c(F)cccc3Cl)noc2C)c1
active: growth inhibition [4] 94%
inactive: growth inhibition [1] 25% | inhibition [2] -1% | inhibition [3] -1% | outcome [5] | outcome [6] | outcome [7] | outcome [8]

O=C(NC1CC1)c1cnc(N2CCC(OCc3ccccc3)CC2)c(Cl)c1
active: growth inhibition [1] 71% | growth inhibition [4] 90%
inactive: inhibition [2] -5% | inhibition [3] -2% | outcome [5] | outcome [6] | outcome [7] | outcome [8]

COc1ccc(Cn2c(=O)[nH]c3cc(C(=O)NC4CCN(Cc5ccccc5)CC4)ccc3c2=O)cc1
active: growth inhibition [4] 97%
inactive: growth inhibition [1] 45% | inhibition [2] 10% | inhibition [3] -7% | outcome [5] | outcome [6] | outcome [7] | outcome [8]

CC(CN1CCN(C)CC1)C(=O)Nc1cccc(-c2ccc(-c3nc4ccc(C(F)(F)F)cc4[nH]3)cc2)c1 (stereo not given)
active: growth inhibition [1] 98% | growth inhibition [4] 101%
inactive: inhibition [2] 11% | inhibition [3] -2% | outcome [5] | outcome [6] | outcome [7] | outcome [8]

COc1cc(C(=O)NC2CC(C)(C)N(C)C(C)(C)C2)ccc1-c1cc2cc(Cl)c(Cl)cc2[nH]1
active: inhibition [2] 65% | growth inhibition [4] 89%
inactive: growth inhibition [1] 36% | inhibition [3] 1% | outcome [5] | outcome [6] | outcome [7] | outcome [8]

COc1ccc(CON2C(N)=NC(N)=NC2(C)C)cc1OC
inactive: inhibition [3] 1% | outcome [5] | outcome [6] | outcome [7] | outcome [8]
active: growth inhibition [1] 97% | inhibition [2] 68% | growth inhibition [4] 96%

N#Cc1ccc2c(c1)CN(CCC1CCC(NC(=O)c3cc4cnccc4[nH]3)CC1)CC2 (stereo not given)
inactive: growth inhibition [1] 28% | inhibition [2] 13% | inhibition [3] -2% | outcome [5] | outcome [6] | outcome [7] | outcome [8]
active: growth inhibition [4] 97%

CC(C)CNc1c2c(nc3cnn(-c4c5c(nc6cn[nH]c46)CCCC5)c13)CCCC2
inactive: growth inhibition [1] -2% | inhibition [2] 7% | inhibition [3] -5% | outcome [5] | outcome [6] | outcome [7] | outcome [8]
active: growth inhibition [4] 100%

CN(C)CCNc1cc(-c2cccnc2)nc(-c2ccncc2)n1
inactive: inhibition [2] 33% | inhibition [3] -5% | outcome [5] | outcome [6] | outcome [7] | outcome [8]
active: growth inhibition [1] 98% | growth inhibition [4] 100%

CCOc1cc(C(=O)Nc2ccc3nc(N(CC)CC)cc(C)c3c2)cc(OCC)c1OCC
inactive: growth inhibition [1] 9% | inhibition [2] 16% | inhibition [3] -2% | outcome [5] | outcome [6] | outcome [7] | outcome [8]
active: growth inhibition [4] 98%

O=C(/C=C/c1ccc(Cl)c(Cl)c1)NCCCCCN1CCCN(C(=S)Nc2cccc(Cl)c2)CC1
inactive: growth inhibition [1] 7% | inhibition [2] 19% | inhibition [3] 0% | outcome [5] | outcome [6] | outcome [7] | outcome [8]
active: growth inhibition [4] 93%

COc1ccc2nccc([C@@H](O)CN3CC[C@H](NCc4nc5c(cc4F)SCC(=O)N5)[C@H](F)C3)c2c1
active: growth inhibition [4] 95%
inactive: growth inhibition [1] 49% | inhibition [2] 9% | inhibition [3] -4% | outcome [5] | outcome [6] | outcome [7] | outcome [8]

O=C1c2ccccc2C(=O)N1c1ccc(S(=O)(=O)N2CCOCC2)cc1
inactive: growth inhibition [1] -1% | inhibition [2] -1% | inhibition [3] 3% | outcome [5] | outcome [6] | outcome [7] | outcome [8]
active: growth inhibition [4] 94%

O=c1cc(NCCCNCc2[nH]c3cc(Cl)cc(Cl)c3c2Cn2cccn2)[nH]c2ccccc12
active: growth inhibition [4] 86%
inactive: growth inhibition [1] 2% | inhibition [2] 5% | inhibition [3] 1% | outcome [5] | outcome [6] | outcome [7] | outcome [8]

CC(Nc1ncc(-c2ccsc2)c(-c2nccs2)n1)c1ccc2c(c1)OCCO2 (stereo not given)
inactive: inhibition [2] 14% | inhibition [3] 2% | outcome [5] | outcome [6] | outcome [7] | outcome [8]
active: growth inhibition [1] 66% | growth inhibition [4] 81%

CCCCCCCN1CC[C@@H](CCCc2ccnc3ccc(OCCN4CCNCC4)cc23)[C@@H](CC)C1
active: growth inhibition [1] 98% | inhibition [2] 82% | growth inhibition [4] 101%
inactive: inhibition [3] -2% | outcome [5] | outcome [6] | outcome [7] | outcome [8]

COc1ccc2nccc([C@@H](O)CN3CCC(NC(=O)Cc4cc5ccccc5s4)CC3)c2c1
active: growth inhibition [4] 92%
inactive: growth inhibition [1] 42% | inhibition [2] 16% | inhibition [3] 7% | outcome [5] | outcome [6] | outcome [7] | outcome [8]

O=C(NCCCN1CCN(c2cccc(Cl)c2)CC1)c1ccc(-c2nc3cc(Cl)c(Cl)cc3[nH]2)c(F)c1
active: growth inhibition [1] 72% | growth inhibition [4] 101%
inactive: inhibition [2] 3% | inhibition [3] 2% | outcome [5] | outcome [6] | outcome [7] | outcome [8]

COc1ccc2nccc([C@@H](O)CN3CCC(NC(=O)/C=C/c4ccc(Cl)c(C(F)(F)F)c4)CC3)c2c1
inactive: inhibition [2] 11% | inhibition [3] -4% | outcome [5] | outcome [6] | outcome [7] | outcome [8]
active: growth inhibition [1] 89% | growth inhibition [4] 102%

COc1cccc(CN2CCCC(OC(c3ccccc3)c3ccccc3)C2)c1O (stereo not given)
inactive: inhibition [2] 19% | inhibition [3] 0% | outcome [5] | outcome [6] | outcome [7] | outcome [8]
active: growth inhibition [1] 73% | growth inhibition [4] 90%

CCNc1cc(C(=O)N[C@@H](Cc2ccccc2)[C@H](O)CNCCC(C)c2ccccc2)cc(N2CCCC2=O)c1 (stereo not given in full)
inactive: inhibition [2] 0% | inhibition [3] 3% | outcome [5] | outcome [6] | outcome [7] | outcome [8]
active: growth inhibition [1] 95% | growth inhibition [4] 99%

COc1ccc2nccc([C@@H](O)CN3CCC(NC(=O)/C=C/c4c[nH]c5c(C)cccc45)CC3)c2c1
inactive: inhibition [2] 23% | inhibition [3] 4% | outcome [5] | outcome [6] | outcome [7] | outcome [8]
active: growth inhibition [1] 88% | growth inhibition [4] 101%

Fc1ccc(-c2oc(C3CCN(CCc4ccc(-c5nc(=S)o[nH]5)cc4)CC3)nc2COCC(F)(F)F)cc1
inactive: inhibition [2] 5% | inhibition [3] 3% | outcome [5] | outcome [6] | outcome [7] | outcome [8]
active: growth inhibition [1] 95% | growth inhibition [4] 97%

CS(=O)(=O)c1ccc(CCNCc2ccc(-c3cccc(-c4nc5ccccc5[nH]4)c3)cc2)cc1
active: growth inhibition [1] 99% | growth inhibition [4] 100%
inactive: inhibition [2] 40% | inhibition [3] -4% | outcome [5] | outcome [6] | outcome [7] | outcome [8]

CCN(CCO)Cc1ccc(-c2ccc(NS(=O)(=O)c3cccc4cccnc34)cc2)cc1
active: growth inhibition [4] 92%
inactive: growth inhibition [1] 16% | inhibition [2] 25% | inhibition [3] 2% | outcome [5] | outcome [6] | outcome [7] | outcome [8]
